The nature of assay [1]: HepG2 liver cancer cell viability effects, profiling panel, resazurin fluorescence, 24 h, PK04 Diversity Set (AID 1172). Note: test concentration not given here. As to conditions: higher = more signal. In general terms: Alamar Blue is a resazurin reagent that responds to reducing activity.
Assay [2] is described as follows: basal S. cerevisiae growth modulation, no modifier, primary screen, OD600, strain BY4716, 24 h, basal condition (AID 1173). As to conditions: OD600, 24 h, higher = more signal, called active from +8 up or from −8 down.
A short description of assay [3]: MM1S myeloma cell viability, profiling panel, resazurin fluorescence, basal, 24 h, PK04 Diversity Set (AID 1174).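 Note: MM1S multiple myeloma cell line; test concentration not given here.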 As to conditions: higher = more signal, called active from +8 up or from −8 down.
Assay [4] has as its target Dihydroorotate dehydrogenase (quinone), mitochondrial (Plasmodium falciparum (isolate 3D7)) (UniProt Q08210). In words: PfDHODH enzyme inhibitors, primary screen, biochemical, C-terminal His tag, absorbance 600 nm (AID 1175).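 Note: recombinant parasite enzyme with a five histidine tag at its C terminus; test concentration not given here.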 As to conditions: DCIP absorbance 600 nm, higher = more signal, called active from +8 up or from −8 down.
A short description of assay [5]: P. aeruginosa biofilm formation inhibitors, primary screen, strain PAO1, LB-PBS medium, absorbance 600 nm (AID 1176). Note: test concentration not given here. As to conditions: P. aeruginosa PAO1 growth/biofilm, A600, 12 h; higher = more signal.
Assay [6] can be described thus: S. cerevisiae RM11-1a growth modifiers, primary screen, strain RM11-1a, OD600, basal, 24 h (AID 1177).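 Note: cultures grown under basal conditions with no added stressor; test concentration not given here.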 As to conditions: OD600, 24 h, higher = more signal, called active from +8 up or from −8 down.
Assay [7] in a line: E. coli acrAB mutant growth effects, primary screen, E. coli filamentation inducers, strain DRC39, OD650, 24 h (AID 1178).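 Note: growth measured as culture turbidity by optical density at 650 nm; test concentration not given here.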 As to conditions: higher = more signal, called active from +8 up or from −8 down.
The nature of assay [8]: E. coli acrAB mutant growth effects, primary screen, E. coli filamentation inducers, strain DRC39, OD650, 48 h (AID 1179).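 Note: screen aims at cell division blockers that make cells filament.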 As to conditions: E. coli DRC39 delta-acrAB growth, higher = more signal, called active from +8 up or from −8 down.
Assay [9] can be described thus: RPMI8226 myeloma cell viability, profiling panel, resazurin fluorescence, basal, 24 h, PK04 Diversity Set (AID 1180).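 Note: RPMI8826 multiple myeloma cell line at 5000 cells per well; test concentration not given here.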 As to conditions: higher = more signal.
Assay [10] concerns the target E3 ubiquitin-protein ligase XIAP (Homo sapiens) (UniProt P98170). In words: XIAP binders, primary screen, biophysical, small-molecule microarray, fluorescence 635 nm (AID 1181).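 Note: score merges 667 nm emission and signal to noise over triplicate slides.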 As to conditions: small-molecule microarray binding, higher = more signal.

Calls of active or inactive are those of the source. Unless noted, the rule behind the calls is not given here.

E3 ubiquitin-protein ligase XIAP (Homo sapiens), sequence (P98170 whole entry, looked up): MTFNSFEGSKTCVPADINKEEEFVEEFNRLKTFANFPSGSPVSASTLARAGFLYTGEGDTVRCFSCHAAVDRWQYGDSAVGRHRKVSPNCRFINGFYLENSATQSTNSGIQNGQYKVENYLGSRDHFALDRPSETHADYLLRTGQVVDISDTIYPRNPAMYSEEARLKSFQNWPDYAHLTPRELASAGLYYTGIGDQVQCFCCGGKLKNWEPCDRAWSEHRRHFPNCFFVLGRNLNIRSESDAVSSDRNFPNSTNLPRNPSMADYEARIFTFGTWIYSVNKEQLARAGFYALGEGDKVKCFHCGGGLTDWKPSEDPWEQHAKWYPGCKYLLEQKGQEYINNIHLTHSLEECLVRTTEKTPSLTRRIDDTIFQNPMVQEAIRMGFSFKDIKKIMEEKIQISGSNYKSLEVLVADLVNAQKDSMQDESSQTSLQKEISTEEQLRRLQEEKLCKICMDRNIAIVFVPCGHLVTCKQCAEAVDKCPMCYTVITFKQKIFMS
Dihydroorotate dehydrogenase (quinone), mitochondrial (Plasmodium falciparum (isolate 3D7)), sequence (Q08210 whole entry, looked up): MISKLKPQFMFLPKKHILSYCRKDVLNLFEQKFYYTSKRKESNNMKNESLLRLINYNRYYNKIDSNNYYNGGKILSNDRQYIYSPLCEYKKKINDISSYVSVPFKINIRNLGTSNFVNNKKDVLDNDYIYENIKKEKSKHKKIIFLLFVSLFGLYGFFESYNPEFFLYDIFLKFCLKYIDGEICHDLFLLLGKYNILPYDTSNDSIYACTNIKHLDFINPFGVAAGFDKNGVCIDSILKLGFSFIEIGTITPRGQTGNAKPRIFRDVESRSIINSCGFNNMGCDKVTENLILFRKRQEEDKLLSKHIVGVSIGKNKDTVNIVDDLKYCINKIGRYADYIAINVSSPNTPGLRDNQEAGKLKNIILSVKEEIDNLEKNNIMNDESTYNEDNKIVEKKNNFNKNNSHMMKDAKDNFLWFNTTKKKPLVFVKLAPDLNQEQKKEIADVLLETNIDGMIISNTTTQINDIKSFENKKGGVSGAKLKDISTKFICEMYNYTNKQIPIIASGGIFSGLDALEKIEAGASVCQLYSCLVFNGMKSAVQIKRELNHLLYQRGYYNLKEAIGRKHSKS

As for `OB1C=CCC(CCc2ccccc2)O1` (stereo not given), the z-score in assay [1] is -0.246; in assay [2] it was -3.2 (inactive); in [3], 0.506 (inactive); in [5] it was 1.45 (inactive); in assay [6], -2.36 (inactive); in assay [7] it was 2.73 (inactive). Also, the z-score was 0.96 (inactive) in [8] and 0.23 in assay [9]. Moreover, the composite z-score in assay [4] is -0.685 (inactive); in [10], -0.275.

In the case of `O=C1NC(=O)C2C1C=CC(C(O)C1CC=CCC1)N2Nc1ccccn1` (stereo not given), the z-score in assay [1] is -1.16; in assay [2], 1.05 (inactive); in assay [3], -1.35 (inactive); in [5] it was 0.916 (inactive); in assay [6], 0.636 (inactive); in assay [7], -0.857 (inactive). Also, the z-score in assay [8] was -0.0662 (inactive); in [9] it was -1.57. The composite z-score in [4] is 1.07 (inactive); in assay [10] it was 0.0512.

As to `C=CCNC(=O)[C@@H]1[C@H]2C(=O)O[C@H](c3ccccc3)[C@H](c3ccccc3)N2[C@H](c2ccc(OCCO)cc2)[C@@]12C(=O)N(C(=O)OCCOC)c1ccc(C#CCC(C(=O)OC)C(=O)OC)cc12`, the z-score in assay [1] was -0.185; in [2], 1.01 (inactive); in assay [3], 0.351 (inactive); in [5], 2.85 (inactive); in assay [6] it was 1.61 (inactive); in assay [7] it was 0.854 (inactive). Also, the z-score is -0.033 (inactive) in assay [8] and -1.24 in [9]. Also, the composite z-score was -1.27 (inactive) in assay [4] and 0.284 in assay [10].

Turning to `COc1ccc([Si](C)(C)[C@@H]2[C@@H](CCO)O[C@]3(C(=O)N(Cc4cccc(N5CCOC5=O)c4)c4ccccc43)[C@H]2C)cc1`, the z-score is -1.09 in assay [1]; 2.41 (inactive) in assay [2]; -3.35 (inactive) in assay [3]; 2.95 (inactive) in assay [5]; 6.05 (inactive) in [6]; 1.4 (inactive) in [7]. Also, the results for the z-score in [8] and in [9] were 0.44 (inactive) and -2.78, respectively. The composite z-score in assay [4] was -0.346 (inactive); in assay [10] it was -0.0599.

For `C=CCN1Cc2ccccc2[C@@H]2OC(c3ccc(OCCCO)cc3)=N[C@]2(CCS(=O)(=O)c2ccccc2)C1=O`, the z-score is 0.277 in assay [1]; 1.28 (inactive) in assay [2]; -0.751 (inactive) in [3]; 1.4 (inactive) in [5]; 1.38 (inactive) in assay [6]; 0.61 (inactive) in assay [7]. Moreover, the figures for the z-score in assay [8] and in assay [9] were 0.713 (inactive) and -0.764, respectively. Further, the composite z-score in [4] is 0.651 (inactive); in assay [10], -0.123.

Consider `COc1ccc(C(O)C2C=CC3C(=O)N(C)C(=O)C3N2NC(=O)OC(C)(C)C)c2ccccc12` (stereo not given), for which the z-score is -1.78 in assay [1]; -1.15 (inactive) in assay [2]; -0.0317 (inactive) in assay [3]; 0.503 (inactive) in [5]; 1.06 (inactive) in assay [6]; -0.45 (inactive) in [7]. The z-score in assay [8] was -0.765 (inactive); in assay [9] it was -0.993. Further, the values for the composite z-score in assay [4] and in [10] were 0.799 (inactive) and -0.193, respectively.

Take `CCCCN1CC=CC23O[C@@H]4/C=C\CCCOC(=O)C4[C@H]2C(=O)N(CCCO)[C@@H]3C1=O` (stereo not given in full): the z-score is 0.426 in [1]; 0.129 (inactive) in assay [2]; 0.31 (inactive) in assay [3]; 0.55 (inactive) in assay [5]; -1.39 (inactive) in [6]; -0.0564 (inactive) in assay [7]. The z-score in assay [8] was -0.314 (inactive); in assay [9] it was 0.309. For the same molecule, the results for the composite z-score in assay [4] and in assay [10] were 0.119 (inactive) and -0.31, respectively.

Take `COC(=O)c1c(CC[C@@H](CO)NC(=O)N[C@@H](Cc2ccccc2)Cn2cc(-c3ccccn3)nn2)oc(C(=O)N2CCOCC2)c1C(=O)OC`: the z-score in assay [1] is 0.482; in assay [2], -0.239 (inactive); in [3] it was 0.475 (inactive); in assay [5], -0.476 (inactive); in assay [6], 1.3 (inactive); in assay [7], 0.506 (inactive). The results for the z-score in assay [8] and in assay [9] were 0.327 (inactive) and 0.277, respectively. The composite z-score in assay [4] was 0.138 (inactive); in assay [10], 0.23.

In the case of `CC(=O)n1cc(C(O)C2C=CC3C(=O)NC(=O)C3N2Nc2ccccn2)c2ccccc21` (stereo not given), the z-score in [1] is -1.3; in assay [2] it was 0.627 (inactive); in assay [3] it was -1.67 (inactive); in assay [5] it was 1.33 (inactive); in assay [6] it was 0.605 (inactive); in assay [7] it was -0.641 (inactive). For the same molecule, the z-score was -0.109 (inactive) in assay [8] and -1.31 in assay [9]. Further, the values for the composite z-score in [4] and in [10] were 0.496 (inactive) and 0.07, respectively.

As for `COc1ccc([C@H]2C[C@H]3C(Br)=C[C@@]2(CO)C(=O)[C@]32CO2)cc1`, the z-score was 0.231 in assay [1]; -4.42 (inactive) in [2]; -0.445 (inactive) in assay [3]; 0.118 (inactive) in assay [5]; -0.121 (inactive) in assay [6]; -0.0919 (inactive) in assay [7]. Moreover, the results for the z-score in [8] and in assay [9] were -0.0065 (inactive) and -0.384, respectively. Besides, the figures for the composite z-score in assay [4] and in assay [10] were -0.174 (inactive) and 0.0009, respectively.

Take `C=CCN1C(=O)[C@]2(Cc3ccccc3)N=C(c3ccc(OCCCO)cc3)O[C@@H]2c2ccccc21`: the z-score in assay [1] is -0.983; in assay [2], -1.34 (inactive); in assay [3], -4.58 (inactive); in assay [5] it was 0.824 (inactive); in [6], 1.68 (inactive); in [7] it was 0.0733 (inactive). The results for the z-score in [8] and in assay [9] were 0.884 (inactive) and -5.39, respectively. Besides, the composite z-score in assay [4] is -0.963 (inactive); in assay [10] it was 0.33.

Turning to `C[N+](C)(C)CCCCCCNC(=O)[C@H]1C[C@H]2C(=O)N[C@@H](Cc3ccccc3)C(=O)N2[C@H]1c1cccc(OCCO)c1`, the z-score in [1] was 0.384; in assay [2], 0.0938 (inactive); in assay [3], 0.313 (inactive); in assay [5], 0.255 (inactive); in assay [6], 0.548 (inactive); in assay [7], 0.395 (inactive). In addition, the z-score was 0.551 (inactive) in assay [8] and 0.23 in [9]. Further, the composite z-score was -1.22 (inactive) in assay [4] and -0.144 in assay [10].
